Laboratory results published in the supplement of paper PMC8285479.
Structures can show the parent of a compound that is named as a salt. ± gives the standard deviation of the averaged measurements. The full ranking holds about 1,900 compounds; the median of “normalised cell viability (NPI; 0 = phenylarsine oxide control, 1 = DMSO control)” is about 1, and the lowest 2% start at about 0.039. The sample holds the lowest values, similar compounds and a random draw of the others, so the mix is not that of the screen.

Test system: NCI-H1944
Assay: normalised cell viability (NPI; 0 = phenylarsine oxide control, 1 = DMSO control) (fraction of DMSO control); NCI-H1944 is a non-small cell lung cancer line; higher = more viable cells (less compound toxicity)
Conditions: 6 days
[1] = glucocorticoid arm: hydrocortisone 2.75 uM co-treatment, compound 1 µM
[2] = glucocorticoid arm: hydrocortisone 2.75 uM co-treatment, compound 5 µM
[3] = glucocorticoid arm: hydrocortisone 2.75 uM pre-treated 2 days and continued, compound 1 µM
[4] = glucocorticoid arm: hydrocortisone 2.75 uM pre-treated 2 days and continued, compound 5 µM
[5] = glucocorticoid arm: vehicle, compound 1 µM
[6] = glucocorticoid arm: vehicle, compound 5 µM
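Also: CTB read-out in 384-well plates, triplicate wells, NPI normalised per plate against 1 µM phenylarsine oxide (0) and 0.1% DMSO (1) controls.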

Structure (SMILES): CN1CCN(C2Cc3ccccc3Sc3ccc(Cl)cc32)CC1 (racemic) [(±)-Octoclothepin maleate]
- normalised cell viability [1]: 1.01 ± 0.011
- normalised cell viability [2]: 0.9477 ± 0.0045
- normalised cell viability [3]: 1.01 ± 0.015
- normalised cell viability [4]: 1.05 ± 0.087
- normalised cell viability [5]: 1 ± 0.0095
- normalised cell viability [6]: 1 ± 0.011

Structure (SMILES): [N-]=[N+]=Nc1ccc(C(=O)CSC[C@H](NC(=O)CC[C@H](N)C(=O)O)C(=O)NCC(=O)O)cc1 [S-(p-Azidophenacyl)glutathione]
- normalised cell viability [1]: 1.017 ± 0.0058
- normalised cell viability [2]: 0.814 ± 0.0099
- normalised cell viability [3]: 0.9947 ± 0.0067
- normalised cell viability [4]: 1 ± 0.021
- normalised cell viability [5]: 0.988 ± 0.014
- normalised cell viability [6]: 0.517 ± 0.38

Structure (SMILES): COCC[n+]1c2c(n(Cc3cnccn3)c1C)C(=O)c1ccccc1C2=O
- normalised cell viability [1]: 0.00685 ± 0.0014
- normalised cell viability [2]: 0.00188 ± 0.0012
- normalised cell viability [3]: 0.00552 ± 0.0012
- normalised cell viability [4]: 0.0024 ± 0.00039
- normalised cell viability [5]: 0.00736 ± 0.00083
- normalised cell viability [6]: 0.00199 ± 0.00048

Structure (SMILES): OC[C@H]1O[C@@H](n2cnc3c(Nc4ccccc4)ncnc32)[C@H](O)[C@@H]1O [N6-Phenyladenosine]
- normalised cell viability [1]: 1 ± 0.014
- normalised cell viability [2]: 1.01 ± 0.011
- normalised cell viability [3]: 1.02 ± 0.022
- normalised cell viability [4]: 1.013 ± 0.0058
- normalised cell viability [5]: 1.01 ± 0.01
- normalised cell viability [6]: 1.002 ± 0.0076

Structure (SMILES): COc1[nH]c2ccc(F)cc2c1C(=O)OCC1CCN(CCNS(C)(=O)=O)CC1.NS(=O)(=O)O
- normalised cell viability [1]: 1.023 ± 0.0058
- normalised cell viability [2]: 0.955 ± 0.011
- normalised cell viability [3]: 1.017 ± 0.0058
- normalised cell viability [4]: 0.989 ± 0.021
- normalised cell viability [5]: 0.9993 ± 0.0011
- normalised cell viability [6]: 1.007 ± 0.0058

Structure (SMILES): CN(C)Cc1ccc(S(=O)(=O)n2ccc(/C=C/C(=O)NO)c2)cc1 [Resminostat]
- normalised cell viability [1]: 0.941 ± 0.011
- normalised cell viability [2]: 0.92 ± 0.018
- normalised cell viability [3]: 0.961 ± 0.011
- normalised cell viability [4]: 1.023 ± 0.0058
- normalised cell viability [5]: 1.001 ± 0.0081
- normalised cell viability [6]: 0.214 ± 0.026

Structure (SMILES): N[C@@H](Cc1c[nH]c2ccccc12)C(=O)O [L-Tryptophan]
- normalised cell viability [1]: 1.01
- normalised cell viability [2]: 1.027 ± 0.0058
- normalised cell viability [3]: 1.03 ± 0.032
- normalised cell viability [4]: 1.033 ± 0.0058
- normalised cell viability [5]: 0.999 ± 0.001
- normalised cell viability [6]: 1.003 ± 0.0058

Structure (SMILES): O=C(/C=C/c1ccc(CN(CCO)CCc2c[nH]c3ccccc23)cc1)NO [LAQ824 (Dacinostat)]
- normalised cell viability [1]: 0.00706 ± 0.0016
- normalised cell viability [2]: -0.000483 ± 0.0039
- normalised cell viability [3]: 0.0151 ± 0.00085
- normalised cell viability [4]: 0.00158 ± 0.00078
- normalised cell viability [5]: 0.0063 ± 0.00096
- normalised cell viability [6]: -0.000399 ± 0.00047

Structure (SMILES): Ic1ccc(N2CCN(Cc3c[nH]c4ncccc34)CC2)cc1 [L-750,667 trihydrochloride]
- normalised cell viability [1]: 0.969 ± 0.003
- normalised cell viability [2]: 0.883 ± 0.014
- normalised cell viability [3]: 0.99 ± 0.0044
- normalised cell viability [4]: 0.999 ± 0.087
- normalised cell viability [5]: 0.988 ± 0.011
- normalised cell viability [6]: 0.998 ± 0.019

Structure (SMILES): CC1CCN=C(N)S1 (racemic) [(±)-AMT hydrochloride]
- normalised cell viability [1]: 0.982 ± 0.015
- normalised cell viability [2]: 0.968 ± 0.015
- normalised cell viability [3]: 0.9923 ± 0.0067
- normalised cell viability [4]: 0.975 ± 0.0071
- normalised cell viability [5]: 0.9907 ± 0.0095
- normalised cell viability [6]: 0.9677 ± 0.0046

Structure (SMILES): OCc1ccc(-c2ccc(-c3ccc(CO)s3)o2)s1
- normalised cell viability [1]: 0.979 ± 0.0061
- normalised cell viability [2]: 0.0751 ± 0.0071
- normalised cell viability [3]: 1.017 ± 0.0058
- normalised cell viability [4]: 0.358 ± 0.022
- normalised cell viability [5]: 0.621 ± 0.045
- normalised cell viability [6]: 0.0128 ± 0.0026

Structure (SMILES): CCc1ccc(/C=C2/SC(=S)NC2=O)cc1
- normalised cell viability [1]: 1.01 ± 0.017
- normalised cell viability [2]: 1.06 ± 0.011
- normalised cell viability [3]: 1.04
- normalised cell viability [4]: 1.04 ± 0.021
- normalised cell viability [5]: 1.007 ± 0.0058
- normalised cell viability [6]: 1.013 ± 0.0058

Structure (SMILES): COC(=O)C(N)Cc1ccc(Cl)cc1 (racemic) [DL-p-Chlorophenylalanine methyl ester hydrochloride]
- normalised cell viability [1]: 1.02 ± 0.01
- normalised cell viability [2]: 1.02 ± 0.015
- normalised cell viability [3]: 1.017 ± 0.0058
- normalised cell viability [4]: 1.02 ± 0.014
- normalised cell viability [5]: 1.006 ± 0.0069
- normalised cell viability [6]: 1.017 ± 0.0058

Structure (SMILES): NC[C@@H]1O[C@H](C23CC4CC(CC(C4)C2)C3)Cc2c1ccc(O)c2O
- normalised cell viability [1]: 1.01 ± 0.012
- normalised cell viability [2]: 0.0562 ± 0.02
- normalised cell viability [3]: 1.01 ± 0.011
- normalised cell viability [4]: 0.996 ± 0.077
- normalised cell viability [5]: 1.01 ± 0.011
- normalised cell viability [6]: 0.0119 ± 0.0027

Structure (SMILES): CCCCCCCCCCCCCCCC(=O)OC(CC(=O)O)C[N+](C)(C)C (racemic) [Palmitoyl-DL-Carnitine chloride]
- normalised cell viability [1]: 1.02 ± 0.011
- normalised cell viability [2]: 0.975 ± 0.014
- normalised cell viability [3]: 1.013 ± 0.0058
- normalised cell viability [4]: 0.863 ± 0.28
- normalised cell viability [5]: 1.007 ± 0.0058
- normalised cell viability [6]: 1.02 ± 0.02

Structure (SMILES): CC(/C=C/C(=O)NO)=C\[C@@H](C)C(=O)c1ccc(N(C)C)cc1 [Trichostatin A]
- normalised cell viability [1]: 2.17e-05 ± 0.00056
- normalised cell viability [2]: 0.000584 ± 0.0001
- normalised cell viability [3]: 0.00474 ± 0.0016
- normalised cell viability [4]: 0.00101 ± 0.0013
- normalised cell viability [5]: -0.000312 ± 0.00084
- normalised cell viability [6]: 0.000187 ± 0.00072
